Compound activity: PubChem BioAssay, National Center for Advancing Translational Sciences (NCATS)
Hits are enriched below; roughly 2.4% of the tested compounds scored in any of these assays.
POLH inh: blocks human DNA polymerase eta activity | 390,000 tested, 1.2% active | AID 588591 | Q9Y253 | Potency, µM (series often up to 114 µM), hits mostly inhibitors | recombinant Pol eta, fluorescent DNA replication assay
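Fluorescent replication assay: 50 nM final substrate added after a 15 min room-temperature compound preincubation with 10 nM enzyme. Signal taken at 0 min and again at 10 min.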
APE1 inh: blocks human APE1 abasic DNA cleavage; Potency, µM (titrated, usually from 65.8 µM), hits mostly inhibitors; 350,000 tested, 0.35% active; recombinant APE1, TAMRA/BHQ-2 abasic DNA cleavage fluorescence; further: nearly all actives have a fitted effect of over 55% in size
Target sequence (P27695 whole entry, looked up): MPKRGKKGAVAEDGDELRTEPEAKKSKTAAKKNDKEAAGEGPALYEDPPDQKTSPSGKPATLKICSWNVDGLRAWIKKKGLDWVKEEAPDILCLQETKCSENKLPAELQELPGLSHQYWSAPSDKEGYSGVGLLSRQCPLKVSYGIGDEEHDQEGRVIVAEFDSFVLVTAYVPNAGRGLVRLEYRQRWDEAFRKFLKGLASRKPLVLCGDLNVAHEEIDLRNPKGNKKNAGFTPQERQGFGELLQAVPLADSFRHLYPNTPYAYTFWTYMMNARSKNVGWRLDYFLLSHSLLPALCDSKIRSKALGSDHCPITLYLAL
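Endonuclease cleavage of a quenched abasic-site DNA duplex (50 nM) by APE1 (0.75 nM) was tracked by TAMRA dequenching. Compounds were preincubated with enzyme 15 min at room temperature; data normalized to buffer-only and DMSO wells plus NSC13755 control.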
GLS inhibitor: glutaminase GLS (human) inhibition; 410,000 tested, 0.21% active; Potency, µM (highest dose often 45.5 µM), hits mostly inhibitors; AID 624170; GLS enzymatic activity, qHTS titration
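Read-out is an Amplex red fluorescence increase coupled through glutamate oxidase and HRP, measured before and after 30 min room-temperature incubation. hKGA is in 45 mM KH2PO4 (pH 8.2) with 0.02% Tween-20; glutamine added as 1mM solution.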
POLB inh: inhibitors of human DNA polymerase beta | P06746 | 340,000 tested, 1.3% active | Pol beta primer extension/strand displacement, fluorescence kinetic | AID 485314 | Potency, µM (highest dose often 114 µM), most hits filed as inhibitors
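Human Pol beta at 10 nM; strand-displacement substrate 50 nM final. Compound exposure 15 min at room temperature before start, reaction 10 min at room temperature.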
Pol iota inh: blocks human DNA polymerase iota activity; Q9UNA4; Pol iota fluorescent replication assay, 10 min; Potency, µM (titrated, usually from 115 µM), hits mostly inhibitors; 390,000 tested, 1% active
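Fluorescent replication assay read twice, at 0 min and 10 min after adding 50 nM (final) substrate. Enzyme (10 nM) and compounds were first incubated 15 min at room temperature; enzyme-free buffer wells were negative controls.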
Pol kappa inh: inhibitors of human DNA polymerase kappa | 400,000 tested, 0.53% active | purified Pol kappa, fluorescent DNA synthesis assay, 10 min | Q9UBT6 | Potency, µM (top dose mostly 107 µM), hits mostly inhibitors | AID 588579
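Pol kappa 10 nM + cpd, 15 min RT; start w/ substrate 50 nM final; fluorescence kinetic read, 0 and 10 min. Neg ctrl: buffer, no enzyme.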
Of the large screens only hits and unclear results are named; the others gave an inactive call; ! = repeats disagree. The call rests on the fitted dose curve; in most records, active means well fitted curve in the direction sought with a large enough effect; inconclusive means small, poorly fitted or top-dose-only effect, or another doubt; inactive means no such curve, though single readings can be large; an effect the other way counts as inactive or inconclusive.

COc1ccc2ccc3c(c2c1)N=C[C@]1(O3)N(C)c2ccccc2C1(C)C	POLH inh 70.8µM, GLS inhibitor inconclusive, Pol iota inh inconclusive
CCCCCn1c(N)c(-c2nc3ccccc3o2)c2c([N+](=O)[O-])nn(CC)c(=O)c21	POLH inh inconclusive, POLB inh 2µM
Cc1ccccc1CNC(=O)c1c(C)oc2c1C1=NCCN1C=N2	GLS inhibitor 3.98µM (no result: APE1 inh)
CC1(Oc2ccc(Cl)cc2)CCN(Cc2ccc(OC(F)(F)F)cc2)C1 (stereo unspecified)	none (no result: POLH inh, APE1 inh, POLB inh, Pol iota inh, Pol kappa inh)
Cc1c(C(=O)NCc2ccco2)oc2c(Cl)cccc12	none (no result: POLB inh)
CCN(CC)C(=O)CSc1nc2ccc(NC(=O)CSc3nccn3C)cc2s1	POLB inh 5.62µM, Pol iota inh 25.1µM
O=C(COC(=O)c1ccc([N+](=O)[O-])o1)NCc1ccc2c(c1)OCO2	POLH inh 79.4µM, Pol iota inh inconclusive (no result: POLB inh)
O=c1c2ccccc2sn1-c1ccccc1F	GLS inhibitor 7.9µM (no result: APE1 inh, POLB inh, Pol iota inh, Pol kappa inh)
CN1C(=O)C(O)(C2COC(C)(C)CC2=O)c2cc(Br)ccc21 (stereo unspecified)	none
Cc1ccc(/C=C/C(=O)OCC(=O)NC(=O)NCc2ccco2)cc1	POLH inh 50µM, Pol iota inh inconclusive (no result: POLB inh)
O=c1cc(NCc2ccco2)[nH]c(=O)n1-c1ccc(Br)cc1	POLH inh inconclusive, Pol iota inh 50.1µM, Pol kappa inh inconclusive
CC(=O)N1CCc2c(sc(NC(=O)CSc3ccccc3)c2-c2nc3ccccc3s2)C1	POLH inh inconclusive, Pol iota inh inconclusive (no result: APE1 inh)
Cc1nc2ccccc2oc1=O	none (no result: POLH inh, GLS inhibitor, POLB inh, Pol iota inh, Pol kappa inh)
COc1ccccc1NS(=O)(=O)c1cc(NC(=O)c2ccc(NC(C)=O)cc2)ccc1N1CCOCC1	none (no result: APE1 inh, POLB inh)
Cc1ccc(-c2nc(N/N=C/c3ccncc3)c3ccccc3n2)cc1	POLH inh 45µM, POLB inh inconclusive, Pol iota inh inconclusive
O=C1c2cc(O)cc(O)c2OC[C@@H]1c1ccc(O)c(O)c1	APE1 inh inconclusive, Pol kappa inh 15µM (no result: POLH inh, GLS inhibitor, POLB inh, Pol iota inh)
O=C(CC1CCCCC1)N1CCCC(c2nc(-c3ccc(S(=O)(=O)N4CCCC4)cc3)no2)C1 (stereo unspecified)	POLH inh inconclusive, POLB inh 35.5µM, Pol iota inh inconclusive
COC(=O)c1nn(-c2ccc(-c3ccccc3)cc2)cc1O	none
CC(C)Cn1c(-c2ccco2)nc2c(c(=O)c3ccccc3n2C)c1=O	POLB inh 40µM (no result: POLH inh, GLS inhibitor, Pol iota inh, Pol kappa inh)
O=C(CN1C(=O)c2ccccc2C1=O)OCC(=O)N1CCc2ccccc2C1	none
O=C(O)c1ccc(Nc2nc(-c3ccc([N+](=O)[O-])cc3)nc3ccccc23)cc1	POLH inh inconclusive, APE1 inh inconclusive, POLB inh 56µM, Pol iota inh inconclusive
O=C(O)CCc1ccc(-c2cccs2)n1NC(=O)c1cccs1	POLB inh inconclusive
Cc1ccc(-n2nc3c(N4CCC(C(=O)NCc5ccccc5C)CC4)nnc(C)c3c2C)cc1	POLH inh 50.1µM, POLB inh 89.1µM, Pol iota inh inconclusive
O=C(O)COc1ccccc1/C=N/NC(=O)CSc1nc2ccccc2n1Cc1ccccc1Cl	GLS inhibitor inconclusive, POLB inh 79µM, Pol iota inh inconclusive
O=C(CSc1nc2[nH]c(=O)cc(O)c2s1)Nc1cccc(Br)c1	none (no result: POLB inh)
